The values that follow come from the supplement of paper PMC13380429.

Experiment [1] concerns Vero E6 infected with SARS-CoV-2. In words: morphology score (similarity to uninfected cells); higher = more like uninfected cells. The note with it: 24 h.
For experiment [2] the test system is unchanged. In words: SARS-CoV-2 infection rate relative to infected DMSO; higher = more infection, active = 60 or less. To be noted: 24 h.

In the case of `CCO[C@H]1O[C@@H]2O[C@@]3(C)CC[C@H]4[C@H](C)CC[C@@H]([C@H]1C)[C@@]24OO3` [artemotil] (10 µM), the morphology score in experiment [1] is -0.085. Also, in experiment [2], the SARS-CoV-2 infection rate is 113% (inactive).
The corresponding values for `CC(C)[C@H](CO)Nc1nc(Nc2cccc(Cl)c2)c2ncn(C(C)C)c2n1` [purvalanol-A] (0.833333 µM) are -0.028 and 109% (inactive).
The corresponding values for `Brc1c(NC2=NCCN2)ccc2nccnc12` [brimonidine] (10 µM) are 0.0346 and 106% (inactive).
The corresponding values for `FC(F)(F)Oc1ccc2nc(-c3ccc(OCCOCCOc4ccc(-c5nc6ccc(OC(F)(F)F)cc6[nH]5)nc4)cn3)[nH]c2c1` (10 µM) are -0.247 and 116% (inactive).
With `O=C(O)CC(S)C(=O)O` (centres undefined) [mercaptosuccinic-acid] (10 µM), the morphology score in experiment [1] was -0.089. Further, the SARS-CoV-2 infection rate in experiment [2] was 108% (inactive).
The corresponding values for `Nc1ccn([C@@H]2O[C@@](CO)(CCl)[C@@H](O)[C@H]2F)c(=O)n1` (10 µM) are -0.0112 and 104% (inactive).
The corresponding values for `O=C(/C=C/c1ccc2c(c1)OCO2)N1CCCCC1` [ilepcimide] (10 µM) are 0.197 and 95.5% (inactive).
As for `O=C(COP(=O)(O)O)[C@@H](O)[C@H](O)[C@H](O)COP(=O)(O)O` [fosfructose] (10 µM), in experiment [1], the morphology score is -0.202. For the same compound, the SARS-CoV-2 infection rate in experiment [2] was 120% (inactive).
For `CC(C)c1ccc(CC(=O)N2CCC[C@@H](c3cccc(OC(C)(C)C(=O)O)c3)C2)cc1` (10 µM) the same measures were 0.109 and 96% (inactive).
Take `C[C@@H](O)[C@H]1C(=O)N2C(C(=O)[O-])=C(SC3Cn4cnc[n+]4C3)[C@H](C)[C@H]12` (some centres undefined) [biapenem] (10 µM): in experiment [1], the morphology score was -0.0332. Besides, the SARS-CoV-2 infection rate in experiment [2] is 99.5% (inactive).
The corresponding values for `NC(=O)NO` [hydroxyurea] (10 µM) are 0.223 and 100% (inactive).
For the compound `c1ccc([C@@H]2C[C@H]2NC2CCNCC2)cc1` (10 µM), the morphology score in experiment [1] was -0.09. The SARS-CoV-2 infection rate in experiment [2] was 114% (inactive).
In the case of `O=C1NS(=O)(=O)c2ccccc21` [saccharin] (10 µM), the morphology score in experiment [1] was -0.085. For the same compound, the SARS-CoV-2 infection rate in experiment [2] was 106% (inactive).
For `COc1ccc(CN(CCN(C)C)c2ccccn2)cc1` [mepyramine] (10 µM) the same measures were 0.0933 and 106% (inactive).
The corresponding values for `C=C1CC[C@H](O)C/C1=C/C=C1\CCC[C@]2(C)[C@@H]([C@H](C)CCCC(C)(C)O)CC[C@@H]12` [calcifediol] (10 µM) are -0.0147 and 115% (inactive).
For the compound `CC(=N)NCc1cccc(CN)c1` (10 µM), the morphology score in experiment [1] is -0.0209. Moreover, the SARS-CoV-2 infection rate in experiment [2] was 107% (inactive).
For `O=C(O)COCCN1CCN(C(c2ccccc2)c2ccc(Cl)cc2)CC1` (centres undefined) [cetirizine] (10 µM) the same measures were 0.153 and 98.2% (inactive).
The corresponding values for `Oc1c(Br)cc(Br)c2cccnc12` [broxyquinoline] (10 µM) are 0.015 and 104% (inactive).
For `NC(=S)N/N=C/c1coc2ccccc2c1=O.[Cl][Cu][Cl]` (10 µM) the same measures were -0.124 and 110% (inactive).
Turning to `O=C(OCC(COC(=O)c1cccnc1)(COC(=O)c1cccnc1)COC(=O)c1cccnc1)c1cccnc1` [niceritrol] (0.833333 µM), in experiment [1], the morphology score was 0.129. Moreover, in experiment [2], the SARS-CoV-2 infection rate is 96.5% (inactive).
The corresponding values for `N[C@H](C(=O)O)[C@H](O)c1ccc(O)c(O)c1` [droxidopa] (10 µM) are -0.0971 and 122% (inactive).
For `CN[C@H](CNC(=O)N1CCC[C@@H]([C@@H](OCCNC(=O)OC)c2cccc(Cl)c2)C1)C[C@H]1CCCOC1` (10 µM) the same measures were -0.0283 and 105% (inactive).
For `N#C/C(=C\c1ccc(O)c(O)c1)C(=O)NCCCc1ccccc1` (0.833333 µM) the same measures were -0.0747 and 119% (inactive).
Consider `CN(C)c1ccc2c(c1)Sc1cc(N(C)C)ccc1N2` [leucomethylene-blue] (0.833333 µM), for which the morphology score in experiment [1] was 0.0825. In addition, the SARS-CoV-2 infection rate in experiment [2] is 114% (inactive).
The corresponding values for `CCC1(C)CC(=O)NC1=O` (centres undefined) [ethosuximide] (10 µM) are 0.0477 and 104% (inactive).
For `COc1ccc2nc3[nH]nc(C)c3c(NCCOCCO)c2c1` (10 µM) the same measures were -0.00598 and 111% (inactive).
The corresponding values for `CCCCCCCCNC(C)C(O)c1ccc(SC(C)C)cc1` (centres undefined) [suloctidil] (10 µM) are 0.834 and 21.5% (active).
`CC[C@@H]1/C=C(\C)C[C@H](C)C[C@H](OC)[C@H]2O[C@@](O)(C(=O)C(=O)N3CCCC[C@H]3C(=O)O[C@H](/C(C)=C/[C@@H]3CC[C@@H](O)[C@H](OC)C3)[C@H](C)[C@@H](O)CC1=O)[C@H](C)C[C@@H]2OC` [ascomycin] (10 µM) yielded a morphology score in experiment [1] of 0.0662. Further, in experiment [2], the SARS-CoV-2 infection rate is 100% (inactive).
For `CCCCCCCCCCCCCCCCCC(=O)OC[C@@H](O)[C@H]1OC[C@H](O)[C@H]1O` [sorbitan-monostearate] (10 µM) the same measures were 0.0535 and 97.5% (inactive).
As to `CCN(CCCc1ccccc1)CCCc1ccccc1` [alverine] (10 µM), in experiment [1], the morphology score came to 0.397. Also, in experiment [2], the SARS-CoV-2 infection rate is 62% (inactive).
Regarding `c1ccc(OCc2ccc(CCCN3CCOCC3)cc2)cc1` [fomocaine] (10 µM), the morphology score in experiment [1] is -0.0235. In addition, the SARS-CoV-2 infection rate in experiment [2] is 106% (inactive).
`COC(=O)C1=C(C)NC(C)=C(C(=O)OCCN(C)Cc2ccccc2)C1c1cccc([N+](=O)[O-])c1` (centres undefined) [nicardipine] (10 µM) registered a morphology score in experiment [1] of 0.0181. Besides, the SARS-CoV-2 infection rate in experiment [2] is 103% (inactive).
In experiment [1], `N[C@H]1C[C@@H]1c1ccccc1` (racemic) [tranylcypromine] (10 µM) yielded a morphology score of 0.0679. Moreover, the SARS-CoV-2 infection rate in experiment [2] is 114% (inactive).
With `CC(C)(O)CC(=O)NCCn1ccc2ncnc(Nc3ccc(Oc4cccc(C(F)(F)F)c4)c(Cl)c3)c21` (10 µM), in experiment [1], the morphology score was -0.138. In experiment [2], the SARS-CoV-2 infection rate is 114% (inactive).
For `N#Cc1ncccn1` [2-cyanopyrimidine] (10 µM) the same measures were 0.0613 and 108% (inactive).
For `NC(=O)C1=CN([C@@H]2O[C@H](COP(=O)(O)OP(=O)(O)OC[C@H]3O[C@@H](n4cnc5c(N)ncnc54)[C@H](O)[C@@H]3O)[C@@H](O)[C@H]2O)C=CC1` [coenzyme-I] (10 µM) the same measures were 0.00507 and 103% (inactive).
In experiment [1], `Nc1nc(N)nc(NC2CC2)n1` [cyromazine] (10 µM) yielded a morphology score of 0.128. Moreover, the SARS-CoV-2 infection rate in experiment [2] was 86.5% (inactive).
The corresponding values for `COC(=O)c1ccc(N2CCN(C)CC2)c(NC(=O)c2cccc(OC)c2)c1` (10 µM) are 0.142 and 105% (inactive).
As to `CN1C2CCC1CC(OC(c1ccccc1)c1ccc(Cl)cc1)C2` (centres undefined) (0.833333 µM), in experiment [1], the morphology score was determined as 0.251. In addition, the SARS-CoV-2 infection rate in experiment [2] was 98.5% (inactive).
The compound `O=C(O)[C@H]1CCCN(CCC=C(c2ccccc2)c2ccccc2)C1` (racemic) (10 µM) registered a morphology score in experiment [1] of 0.0757. Moreover, the SARS-CoV-2 infection rate in experiment [2] is 88.5% (inactive).
For `O=C(O[C@H]1CN2CCC1CC2)N(Cc1cc(F)c(F)c(F)c1)c1cccc(F)c1` [tarafenacin] (10 µM) the same measures were 0.371 and 74% (inactive).
For `CCCc1nn(C)c2c(=O)[nH]c(-c3cc(S(=O)(=O)N4CCN(C)CC4)ccc3OCC)nc12` [sildenafil] (10 µM) the same measures were 0.056 and 109% (inactive).
The corresponding values for `Cc1ccc([N+](=O)[O-])cc1S(=O)(=O)N(C)C` (10 µM) are 0.0445 and 97% (inactive).
Take `N=C(N)N` [guanidine] (0.833333 µM): the morphology score in experiment [1] is -0.293. In experiment [2], the SARS-CoV-2 infection rate was 118% (inactive).
Take `CS(=O)(=O)OC[C@H](O)[C@@H](O)COS(C)(=O)=O` [treosulfan] (10 µM): in experiment [1], the morphology score was -0.204. Also, the SARS-CoV-2 infection rate in experiment [2] was 118% (inactive).
`CCCCCCCCCCCCCCCCCCCCCCCCCCCCO` [1-octacosanol] (10 µM) registered a morphology score in experiment [1] of 0.118. In experiment [2], the SARS-CoV-2 infection rate was 100% (inactive).
The corresponding values for `O=[N+]([O-])O[C@H]1CO[C@H]2[C@@H]1OC[C@H]2O[N+](=O)[O-]` [isosorbide-dinitrate] (10 µM) are 0.0765 and 112% (inactive).
In experiment [1], `CC(C)Oc1ccc(-c2nn([C@@H](C)c3oc4ccc(F)cc4c(=O)c3-c3cccc(F)c3)c3ncnc(N)c23)cc1F` (10 µM) returned a morphology score of 0.0291. Moreover, the SARS-CoV-2 infection rate in experiment [2] is 106% (inactive).
For `O=C(N[C@@H]1CC[C@@H](c2cccc(F)c2F)CN(CC(F)(F)F)C1=O)N1CCC(n2c(=O)[nH]c3ncccc32)CC1` [telcagepant] (10 µM) the same measures were 0.0561 and 102% (inactive).
Take `CC(C[N+](C)(C)C)OC(N)=O` (centres undefined) [bethanechol] (10 µM): the morphology score in experiment [1] was determined as 0.0417. In experiment [2], the SARS-CoV-2 infection rate was 106% (inactive).
For `CCOP(=S)(OCC)Oc1nc(Cl)c(Cl)cc1Cl` [chlorpyrifos] (10 µM) the same measures were -0.24 and 112% (inactive).
As to `COc1ccc(COc2ccc(Cc3cnc(N)nc3N)cc2OC)cc1` (10 µM), in experiment [1], the morphology score was -0.072. The SARS-CoV-2 infection rate in experiment [2] was 112% (inactive).
The corresponding values for `N#C/C(=C\c1ccc(O)c(O)c1)C(N)=O` [tyrphostin-AG-99] (10 µM) are 0.0858 and 106% (inactive).
Compound `O=P(O)(O)C(O)(Cn1ccnc1)P(=O)(O)O` [zoledronic-acid] (10 µM) had a morphology score in experiment [1] of 0.0372. Also, the SARS-CoV-2 infection rate in experiment [2] is 116% (inactive).
On to `O=C(O)COc1nn(Cc2ccccc2)c2ccccc12` [bendazac] (10 µM), for which the morphology score in experiment [1] was -0.0178. In addition, the SARS-CoV-2 infection rate in experiment [2] is 102% (inactive).
For `C=C1/C(=C\C=C2/CCC[C@]3(C)[C@@H]([C@H](C)CCCC(C)C)CC[C@@H]23)C[C@@H](O)C[C@@H]1O` [alfacalcidol] (10 µM), the morphology score in experiment [1] stood at 0.0852. Moreover, the SARS-CoV-2 infection rate in experiment [2] was 98% (inactive).
In turn, `CCCCCCOC(=O)NC(=N)c1ccc(NCc2nc3cc(C(=O)N(CCC(=O)OCC)c4ccccn4)ccc3n2C)cc1` [dabigatran-etexilate] (10 µM) returned a morphology score in experiment [1] of 0.027. Further, in experiment [2], the SARS-CoV-2 infection rate is 98.5% (inactive).
The corresponding values for `CN(C)C/C=C(/c1ccc(Br)cc1)c1cccnc1` [zimelidine] (10 µM) are 0.166 and 97% (inactive).
In the case of `C[C@H](Nc1cc2c(-c3ccc4c(c3)OCO4)noc2cn1)c1ccccc1` (10 µM), the morphology score in experiment [1] was determined as 0.191. Besides, in experiment [2], the SARS-CoV-2 infection rate was 84.5% (inactive).
Take `O=C(/C=C/c1ccccc1)NC(NC(=S)Nc1cccc2cccnc12)C(Cl)(Cl)Cl` (centres undefined) [salubrinal] (10 µM): in experiment [1], the morphology score is -0.178. The SARS-CoV-2 infection rate in experiment [2] was 108% (inactive).
The corresponding values for `COC(=O)Nc1nc2cc(C(=O)c3cccs3)ccc2[nH]1` [nocodazole] (0.833333 µM) are 0.025 and 104% (inactive).
For `NC(=O)c1noc([C@H](CCCC2CCCCC2)CC(=O)NO)n1` (10 µM) the same measures were 0.51 and 85% (inactive).
